Inhibition data for 94 compounds are collected here from PubChem BioAssay AID739 (SRMLSC, 2007).

Out of some 98,000 compounds screened, about 880 (0.9%) were called active. What follows is part of a selection rich in actives, with near analogues and random picks from the rest. Values without a mark were called inactive. Cut-off read from the data, not from the text of the source: active = inhibition above about 30%; inactive = the rest.

The test is described as follows: phenotypic screen on post-Golgi transport, primary screen (AID 739).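 Note: yeast cells grown in 1536-well plates; yeast grown about 18 h at 30C before absorbance read.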 The note with it: post-Golgi transport phenotypic cell assay; at 10 µM; hits give high values.
The term inhibition denotes the drop in the measured response relative to a control, in per cent. Regarding `COc1cccc(NC(=O)Cc2ccc(C)cc2)c1`, the inhibition is 24.4%.
The value for `Cc1nn(C)c(Oc2ccc(Cl)cc2)c1C=O` was -3.55%; that for `CCOC(=O)/C(C#N)=C/c1ccc(OCC(=O)Nc2ccccc2)c(OC)c1` was 6.16%; that for `COC(=O)c1ccc(CSc2nnc(NC(C)C)s2)cc1` was 36.2% (active).
The same measure for `CCCCNC(=S)NNC(=O)c1cc(C)on1`: 0.65%; for `O=C(CC(O)(C(F)(F)F)C(F)(F)F)Nc1ccc(Cl)c(Cl)c1`: 105% (active).
The value for `CC(C)Cc1oc(C(=O)O)cc1CN` was -3.35%; that for `O=C(c1cccc(F)c1)N1CCC(O)(c2cccnc2)CC1` was 1.27%; that for `CCCCCCC(=O)Nc1nc(C)c(-c2csc(Nc3cccc(OC)c3)n2)s1` was -3.09%.
In the case of `CC(C)c1ccc(NS(=O)(=O)c2cn(C)c(=O)n(C)c2=O)cc1`, the inhibition is 76% (active).
The same measure for `COc1ccc2c(c1)CCc1c(C(=O)Nc3c(C)n(C)n(-c4ccccc4)c3=O)noc1-2`: 3.19%; for `COc1ccc(C(=O)NC(=S)NNC(=O)CCc2ccccc2)cc1`: 0.19%; for `CCCc1ccc(-c2c(C)sc(NC(=O)c3ccnn3C)c2C#N)cc1`: -9.37%.
The value for `Cn1c(-c2sc3cc(C(F)(F)F)cnc3c2-c2ccccc2)n[nH]c1=S` was -3.98%.
The value for `N/C(=N\OC(=O)CCC1CCCCC1)c1ccccn1` was 13.9%; that for `COc1ccc(Br)cc1S(=O)(=O)N1CCN=C1C` was 31.5% (active).
For `CCCCC(=O)Nc1nc(C)c(-c2csc(Nc3ccc(Cl)cc3)n2)s1`, the inhibition is 32.9% (active).
The value for `O=C(O)C1CCCN(S(=O)(=O)c2cccc3cccnc23)C1` (centres undefined) was -3.64%; that for `CCc1c(-c2ccccc2)nc(N)c(C#N)c1-c1cccs1` was 2.36%; that for `Cc1ccc(NC(=O)COc2ccc(-n3ccnc3)cc2)cc1Cl` was 48.8% (active).
The value for `COc1ccc(C2CC(=O)Nc3cc(C)c(C)cc32)c(OC)c1OC` (centres undefined) was 11.7%; that for `Cc1cccc(C(=O)N2CCCN(C(=O)c3cccc(C)c3)CC2)c1` was 17.7%.
The value for `Cc1cc(=O)oc2ccc(OCC(=O)O)cc12` was 2.48%.
Turning to `c1ccc2[nH]c(-c3nc4ccccc4[nH]3)nc2c1`, the inhibition is 30.1% (active).
The same measure for `CC1CCN(CC(=O)c2c[nH]c3ccccc23)CC1`: 0%; for `CC12c3ccccc3C(c3ccccc31)C1C(=O)N(Cc3cccnc3)C(=O)C12` (centres undefined): 2.75%; for `COc1ccc(C2CC(c3ccccc3)Nc3ncnn32)cc1` (centres undefined): 4.34%.
The value for `O=C(CSCc1ccc(Cl)cc1)N1CCCCC1` was -4.56%; that for `COc1c(C)cccc1C(=O)Nc1cc(Cl)ccc1N1CCOCC1` was 64.3% (active).
The value for `O=C1c2ccccc2C(=O)N1CCC(c1ccccc1)c1ccco1` (centres undefined) was -1.67%.
`O=C(Nc1ccc2ccccc2c1)Nc1ccc2snnc2c1`: the inhibition is 96.1% (active).
The value for `Cc1ccc(SCC(=O)c2sc(-c3ccccc3)nc2C)cc1` was -0.4%; that for `CC(C)CCNc1nc(N2CCCC2)c2c(c1C#N)CCN(C)C2` was -1.14%.
The value for `O=c1c2ccccc2oc2nc3n(c(=O)c12)CCCS3` was 5.66%; that for `CC(=O)Nc1cc(C(=O)O)ccc1S(=O)(=O)c1ccc(Cl)cc1` was -1.65%.
Regarding `O=C(O)CCN=C1CCc2ccccc2N1`, the inhibition was 2.24%.
The value for `Cc1nc2cc(NC(=O)CSc3nc4c(C)cccc4cc3C#N)ccc2s1` was -0.17%; that for `CCOC(=O)/C(=C\c1ccc([N+](=O)[O-])cc1)C(=O)c1cc(C(C)=O)c(Nc2ccccc2)s1` was 64.9% (active); that for `O=C(CSc1ccc(/C=N/NC(=O)c2cccc(F)c2)o1)Nc1ccccc1` was -2.85%.
The same measure for `CN1CCN(c2ccc(NC(=O)COc3ccc(Cl)cc3Cl)cc2)CC1`: 0.47%.
The value for `COc1ccc(CCNS(=O)(=O)c2ccc(Cl)s2)cc1OC` was -1.32%; that for `O=C(CNC(=O)c1ccc(Cl)cc1Cl)NCC(=O)Nc1ccccc1N1CCOCC1` was -6.67%; that for `CS(=O)(=O)N1CCN(c2ccc(C(=O)NC3C4CC5CC(C4)CC3C5)cc2[N+](=O)[O-])CC1` (centres undefined) was -5.58%.
For the compound `COc1ccc2c(c1)CCc1c(C(=O)N3CCc4ccccc4C3)noc1-2`, the inhibition was 40.4% (active).
The same measure for `C=C(C)COc1ccc(-c2n[nH]c(C)c2-c2ccccc2OC)c(O)c1`: -7.36%; for `Cc1ccc(C(=O)c2c(NC(=O)c3ccccc3)sc(C)c2C)cc1`: 0%; for `CCCc1cc(=O)[nH]c(SCC(=O)c2cc(C)n(CCC)c2C)n1`: -4.22%.
`CC(=O)c1cccc(NC(=O)N2CCCC2C(=O)NCCc2ccccc2)c1` (centres undefined): the inhibition is 20%.
Take `O=C(Nc1ccccc1)OCc1cc(-c2ccc(Cl)cc2)on1`: the inhibition is -5.71%.
The value for `COC(=O)C(NC(=O)c1ccc(OC)cc1)(Nc1ncc(S(=O)(=O)c2ccc([N+](=O)[O-])cc2)s1)C(F)(F)F` (centres undefined) was 6.99%; that for `Cc1ccc(C(=O)c2c(NC(=O)c3ccncc3)sc3c2CCCC3)cc1` was 97.2% (active); that for `C=CCNC(=O)c1sc(SC)cc1-c1ccc(Cl)cc1` was 20%.
The value for `Cc1nc2ccccc2c(=O)n1CCCn1ccnc1` was 2.21%; that for `Cc1nn(CC(=O)Nc2nc3ccccc3s2)c(C)c1[N+](=O)[O-]` was -1.92%.
The value for `CCC(=O)c1ccc(OCC(O)CN2CC(C)OC(C)C2)cc1` (centres undefined) was 2.21%.
On to `COCCNS(=O)(=O)c1cc(Br)ccc1OC`, for which the inhibition was 8.12%.
As to `Clc1ccc(C2CC(c3cccs3)n3ncnc3N2)cc1Cl` (centres undefined), the inhibition was 1.99%.
Take `CC1CC2=C(CC1/C=N/NC(N)=S)C(C)(C)CCC2` (centres undefined): the inhibition was 100% (active).
The value for `CC1=NCCN1S(=O)(=O)c1ccc(Br)c(C)c1` was 3.83%; that for `Cc1noc(/C=C/c2ccco2)c1S(=O)(=O)N1CCC(C(=O)N2CCc3ccccc32)CC1` was -4.89%; that for `Cc1n[nH]c(=O)n1-c1ccc(Oc2ccccc2)cc1` was -19.2%.
The same measure for `Cc1cc(C)c([N+](=O)[O-])cc1-c1ccc(/C=N/NC(=O)c2nonc2N)o1`: -6.17%.
The value for `Cc1nnc(NC(=O)Nc2ccc(Cl)c(Cl)c2)s1` was 5.16%.
As for `CCCOn1c(-n2nc(C)cc2C)nc2ccccc2c1=O`, the inhibition was 2.91%.
The same measure for `COC(=O)c1ccccc1OCC(=O)N1CCN(c2ccc(Cl)cc2)CC1`: 5.12%.
With `CCN1CCN(C(=O)c2cc3cc4ccc(OC)cc4nc3s2)CC1`, the inhibition was 1.48%.
With `Cc1cc(-c2ccc(/C=N/n3cnnc3)o2)c([N+](=O)[O-])cc1C`, the inhibition was 59.7% (active).
Take `O=C(c1ccc(Cl)cc1)c1ccc(OCC(O)CN2CCCCC2)cc1` (centres undefined): the inhibition was 35.1% (active).
The value for `CC1(C)CCCC2=C1CC1C(=O)N(c3ccccc3)C(=O)C1C2` (centres undefined) was -1.13%; that for `CCCOc1cc(C)c(S(=O)(=O)n2nnc3ccccc32)cc1C` was 0.66%; that for `CCOC(=O)N1CCN(c2c(NCCCN3CCCC(C)C3)c(=O)c2=O)CC1` (centres undefined) was 7.09%.
The value for `CC(C)c1nc(N2CCOCC2)c(C#N)c2c1COC(C)(C)C2` was -8.94%; that for `CN(Cc1nc2ccccc2c(=O)[nH]1)Cc1cc(=O)oc2ccc3ccccc3c12` was 39.3% (active).
The value for `COc1ccc(-c2csc3nc(-c4ccccc4F)oc(=O)c23)cc1OC` was 6.4%; that for `O=C1c2cccc3cc(Br)cc(c23)C(=O)N1Nc1ccccc1` was -2.04%; that for `CCn1c(/C=C/c2ccc([N+](=O)[O-])o2)nc2ccccc2c1=O` was 76.6% (active).
As to `COC(=O)Cc1cc(=O)oc2c(C)c(O)ccc12`, the inhibition was -6.64%.
The same measure for `CSc1ncccc1C(=O)OCC(=O)N1CCOCC1`: 31.5% (active); for `CCOc1ccc(-c2c(C)n([O-])c3c([n+]2=O)CCCC3)cc1`: 0.66%.
The same measure for `Cc1cccc(C(=O)Nc2ccccc2-c2nnn(CC(=O)Nc3ccc4c(c3)OCCO4)n2)c1`: -5.17%; for `COc1ccc2ccccc2c1CNCc1ccccn1`: 0.33%.
`COC(=O)c1c(NC(=O)c2cccs2)sc2c1CCCC2`: the inhibition is 3.23%.
The same measure for `O=C(COc1ncnc2c(Cl)cc(Cl)cc12)N1CCN(S(=O)(=O)c2ccccc2)CC1`: 18.3%; for `O=C(NCC1CCCO1)c1ccc2ccccc2n1` (centres undefined): -3.36%.
For `CC(=O)c1cc(NC(=O)c2ccccc2)c(=O)oc1/C=C/N(C)C`, the inhibition is -1.13%.
The same measure for `O=C(Nc1nnc(-c2ccc(Cl)cc2)o1)c1ccccc1Br`: 78.2% (active); for `N/C(=N\OC(=O)Nc1ccc(Cl)c(Cl)c1)c1ncc(C(F)(F)F)cc1Cl`: 3.3%.
The value for `O=C(CSc1nnc(-c2ccccc2)o1)N1CCOCC1` was 8.7%; that for `CCC1(C)Cc2c(sc3nc(SC)nc(N)c23)CO1` (centres undefined) was -2.83%.
The same measure for `COC(=O)c1ccc(Cc2ccccc2)o1`: 8.24%.
On to `C=CCCC(=O)Nc1nc(C)c(-c2csc(Nc3ccc(Cl)cc3)n2)s1`, for which the inhibition is 12.8%.
The value for `COc1cc(/C=C(/NC(=O)c2ccccc2)C(=O)Nc2cccc(O)c2)c([N+](=O)[O-])cc1OC` was -17.3%.
For the compound `CCOc1ccc(N(CC(=O)NC2CCCCCC2)S(=O)(=O)c2c(C)[nH]c(=O)[nH]c2=O)cc1`, the inhibition was -2.87%.
The same measure for `Cc1c(C=O)c2ccccn2c1C(=O)c1ccncc1`: -6.66%.
